Measured values as given in PubChem BioAssay (EPA / NIEHS).
Calls of active or inactive are those of the source. Rule for the calls: active = hit-call score of the fitted dose curve at least 0.9, where 1 is the maximum; inactive = score below 0.9.

Tests used:
Details in all cases: mRNA level, 48 h; actives raise or lower the signal
[1] = read-out: Phosphatase and tensin (PTEN), PTEN (gene 5728); test: LTEA_HepaRG_PTEN: Life Technologies and Expression Analysis (LTEA) Assay for Phosphatase and tensin (PTEN) using HepaRG (AID 2283523)
Outline: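 Expression of PTEN is quantified in the human liver line HepaRG following two days of dosing (top concentration 100 uM, half-log dilutions, 0.5% DMSO). Values derive from bidirectional curve fitting relative to DMSO controls.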

[2] = read-out: solute carrier (SLC22A1), SLC22A1 (gene 6580); test: LTEA_HepaRG_SLC22A1: Life Technologies and Expression Analysis (LTEA) Assay for solute carrier (SLC22A1) using HepaRG (AID 2283524)
Outline: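 Transcript induction or suppression of SLC22A1 in human HepaRG cultures is scored after 48 h chemical treatment, with DMSO (0.5%) as baseline for bidirectional fitting. Concentrations span eight half-log points topping at 100 uM.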

[3] = read-out: Pyruvate Dehydrogenase Kinase 4 (PDK4), PDK4 (gene 5166); test: LTEA_HepaRG_PDK4: Life Technologies and Expression Analysis (LTEA) Assay for Pyruvate Dehydrogenase Kinase 4 (PDK4) using HepaRG (AID 2283525)
Outline: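 Eight-point, half-log concentration series (max 100 uM, 0.5% DMSO) applied to differentiated HepaRG cells for 48 h in duplicate. Endpoint: PDK4 mRNA induction or repression by qRT-PCR against DMSO baseline.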

[4] = read-out: NAD(P)H dehydrogenase [quinone] 1 (NQO1), NQO1 (gene 1728); test: LTEA_HepaRG_NQO1: Life Technologies and Expression Analysis (LTEA) Assay for NAD(P)H dehydrogenase [quinone] 1 (NQO1) using HepaRG (AID 2283526)
Outline: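 Transcript induction or suppression is quantified by qRT-PCR in human HepaRG liver cells dosed for 48 hours. Eight half-log concentrations topping at 100 uM are used, with 0.5% DMSO as vehicle and baseline.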

[5] = read-out: Nuclear factor erythroid 2-related factor 2 (Homo sapiens) (UniProt Q16236); test: LTEA_HepaRG_NFE2L2: Life Technologies and Expression Analysis (LTEA) Assay for Nuclear factor erythroid 2-related factor 2 (NFE2L2) Transcription Factor using HepaRG (AID 2283527);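 for outcome: TaqMan qRT-PCR transcript level normalised to ACTB GAPDH and POLR2A housekeeping genes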
Outline: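 Human liver HepaRG line treated in duplicate for 48 h with an eight-point series topping at 100 uM. Gene expression of NFE2L2 by qRT-PCR, bidirectionally fitted against the vehicle control.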

[6] = read-out: succinate dehydrogenase complex iron sulfur subunit B (SDHB), SDHB (gene 6390); test: LTEA_HepaRG_SDHB: Life Technologies and Expression Analysis (LTEA) Assay for succinate dehydrogenase complex iron sulfur subunit B (SDHB) using HepaRG (AID 2283528)
Outline: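 Readout is SDHB transcript level by qRT-PCR, normalised to three housekeeping genes and fitted bidirectionally against 0.5% DMSO vehicle. Human HepaRG cells were treated for 48 h at up to 100 uM.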

[7] = read-out: Signal transducer and activator of transcription 3 (Homo sapiens) (UniProt P40763); test: LTEA_HepaRG_STAT3: Life Technologies and Expression Analysis (LTEA) Assay for Signal transducer and activator of transcription (STAT3) using HepaRG (AID 2283529)
Outline: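 In this transcriptional endpoint, HepaRG cultures receive test chemicals at up to 100 uM for 48 h, tested in duplicate. STAT3 mRNA is normalized to ACTB, GAPDH and POLR2A.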

[8] = read-out: solute carrier (SLCO1B1), SLCO1B1 (gene 10599); test: LTEA_HepaRG_SLCO1B1: Life Technologies and Expression Analysis (LTEA) Assay for solute carrier (SLCO1B1) using HepaRG (AID 2283530)
Outline: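 Differentiated human HepaRG cells were exposed for 48 h in serum-free induction medium to eight half-log concentrations, top 100 uM, in 0.5% DMSO. SLCO1B1 mRNA was measured by qRT-PCR, normalized to ACTB, GAPDH and POLR2A, and fitted bidirectionally against DMSO.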

[9] = read-out: sulfotransferase 2A1 (SULT2A1), SULT2A1 (gene 6822); test: LTEA_HepaRG_SULT2A1: Life Technologies and Expression Analysis (LTEA) Assay for sulfotransferase 2A1 (SULT2A1) using HepaRG (AID 2283531)
Outline: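 HepaRG human liver cells, 48 h exposure in serum-free induction medium to 8 half-log concentrations topping at 100 µM (0.5% DMSO), duplicate wells. SULT2A1 mRNA measured by TaqMan qRT-PCR, normalized to ACTB/GAPDH/POLR2A; bidirectional fit against DMSO.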

[10] = read-out: Transforming Growth Factor (TGFA), TGFA (gene 7039); test: LTEA_HepaRG_TGFA: Life Technologies and Expression Analysis (LTEA) Assay for Transforming Growth Factor (TGFA) using HepaRG (AID 2283532)
Outline: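 Gene expression of TGFA was quantified by qRT-PCR after human HepaRG cells were treated for 48 h with test chemicals (eight concentrations, highest 100 uM, 0.5% DMSO). Activity in either direction was fitted relative to DMSO.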

Chain of Signal transducer and activator of transcription 3 (Homo sapiens) (P40763 whole entry, looked up): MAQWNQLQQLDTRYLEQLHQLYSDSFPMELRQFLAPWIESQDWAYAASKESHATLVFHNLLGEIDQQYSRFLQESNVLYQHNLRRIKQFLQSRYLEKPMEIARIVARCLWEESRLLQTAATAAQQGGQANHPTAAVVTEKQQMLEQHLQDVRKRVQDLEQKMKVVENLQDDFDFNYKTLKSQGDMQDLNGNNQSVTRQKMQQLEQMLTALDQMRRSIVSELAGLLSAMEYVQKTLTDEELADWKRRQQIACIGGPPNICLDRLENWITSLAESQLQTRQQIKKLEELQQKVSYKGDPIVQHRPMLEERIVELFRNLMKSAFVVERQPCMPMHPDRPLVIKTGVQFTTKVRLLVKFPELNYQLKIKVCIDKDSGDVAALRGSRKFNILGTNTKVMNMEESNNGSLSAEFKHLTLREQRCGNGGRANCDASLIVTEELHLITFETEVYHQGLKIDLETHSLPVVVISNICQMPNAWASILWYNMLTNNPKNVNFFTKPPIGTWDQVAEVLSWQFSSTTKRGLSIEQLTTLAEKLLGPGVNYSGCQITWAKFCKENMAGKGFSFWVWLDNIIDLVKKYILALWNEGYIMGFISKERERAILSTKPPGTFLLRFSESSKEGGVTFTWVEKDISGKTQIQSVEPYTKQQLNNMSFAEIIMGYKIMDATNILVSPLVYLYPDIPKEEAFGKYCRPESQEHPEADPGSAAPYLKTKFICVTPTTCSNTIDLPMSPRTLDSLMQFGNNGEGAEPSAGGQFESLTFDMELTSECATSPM
Chain of Nuclear factor erythroid 2-related factor 2 (Homo sapiens) (Q16236 whole entry, looked up): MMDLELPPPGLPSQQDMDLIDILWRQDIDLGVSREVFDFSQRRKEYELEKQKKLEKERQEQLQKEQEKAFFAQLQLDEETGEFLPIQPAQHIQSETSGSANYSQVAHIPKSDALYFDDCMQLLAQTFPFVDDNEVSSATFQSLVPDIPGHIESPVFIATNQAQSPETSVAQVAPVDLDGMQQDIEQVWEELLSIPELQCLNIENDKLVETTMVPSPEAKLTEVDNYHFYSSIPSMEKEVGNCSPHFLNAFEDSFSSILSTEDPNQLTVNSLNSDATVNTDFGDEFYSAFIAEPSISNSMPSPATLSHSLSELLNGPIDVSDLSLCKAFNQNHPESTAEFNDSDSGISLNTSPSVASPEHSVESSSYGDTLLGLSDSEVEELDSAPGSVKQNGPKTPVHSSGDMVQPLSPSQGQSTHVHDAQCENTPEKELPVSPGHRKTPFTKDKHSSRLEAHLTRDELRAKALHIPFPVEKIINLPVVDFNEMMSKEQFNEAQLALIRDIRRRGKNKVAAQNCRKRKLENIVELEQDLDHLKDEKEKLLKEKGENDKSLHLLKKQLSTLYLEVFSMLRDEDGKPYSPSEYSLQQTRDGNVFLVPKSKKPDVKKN

Structure (SMILES): CC(C1CC1)C(O)(Cn1cncn1)c1ccc(Cl)cc1 (centres undefined)
- outcome [1]: inactive
- AC50 [2]: 66.9 µM (active)
- outcome [3]: inactive
- outcome [4]: inactive
- outcome [5]: inactive
- outcome [6]: inactive
- AC50 [7]: 0.389 µM (active)
- outcome [8]: inactive
- outcome [9]: inactive
- outcome [10]: inactive

Structure (SMILES): CCCCOC(=O)c1ccccc1C(=O)O
- outcome [1]: inactive
- outcome [2]: inactive
- outcome [3]: inactive
- outcome [4]: inactive
- outcome [5]: inactive
- outcome [6]: inactive
- outcome [7]: inactive
- outcome [8]: inactive
- outcome [9]: inactive
- outcome [10]: inactive

Structure (SMILES): COP(=O)(OC)SCn1c(=O)oc2cc(Cl)cnc21
- outcome [1]: inactive
- AC50 [2]: 50 µM (active)
- outcome [3]: inactive
- outcome [4]: inactive
- outcome [5]: inactive
- outcome [6]: inactive
- outcome [7]: inactive
- outcome [8]: inactive
- outcome [9]: inactive
- outcome [10]: inactive

Structure (SMILES): COP(=O)(OC)OC(Br)C(Cl)(Cl)Br (centres undefined)
- outcome [1]: inactive
- outcome [2]: inactive
- outcome [3]: inactive
- AC50 [4]: 21.1 µM (active)
- outcome [5]: inactive
- outcome [6]: inactive
- outcome [7]: inactive
- outcome [8]: inactive
- AC50 [9]: 50 µM (active)
- outcome [10]: inactive

Structure (SMILES): CC(C)N(C(=O)SCC(Cl)=C(Cl)Cl)C(C)C
- outcome [1]: inactive
- outcome [2]: inactive
- outcome [3]: inactive
- outcome [4]: inactive
- outcome [5]: inactive
- outcome [6]: inactive
- outcome [7]: inactive
- outcome [8]: inactive
- outcome [9]: inactive
- outcome [10]: inactive

Structure (SMILES): CCOP(=S)(OCC)Oc1ccc2c(C)c(Cl)c(=O)oc2c1
- outcome [1]: inactive
- AC50 [2]: 70 µM (active)
- AC50 [3]: 0.837 µM (active)
- outcome [4]: inactive
- AC50 [5]: 22.2 µM (active)
- outcome [6]: inactive
- outcome [7]: inactive
- outcome [8]: inactive
- outcome [9]: inactive
- outcome [10]: inactive

Structure (SMILES): CCNc1nc(Cl)nc(NC(C)(C)C#N)n1
- outcome [1]: inactive
- outcome [2]: inactive
- outcome [3]: inactive
- outcome [4]: inactive
- outcome [5]: inactive
- outcome [6]: inactive
- outcome [7]: inactive
- outcome [8]: inactive
- outcome [9]: inactive
- outcome [10]: inactive

Structure (SMILES): CCC(CC)Nc1c([N+](=O)[O-])cc(C)c(C)c1[N+](=O)[O-]
- outcome [1]: inactive
- outcome [2]: inactive
- outcome [3]: inactive
- outcome [4]: inactive
- outcome [5]: inactive
- outcome [6]: inactive
- outcome [7]: inactive
- AC50 [8]: 50 µM (active)
- outcome [9]: inactive
- outcome [10]: inactive

Structure (SMILES): CCOC(=O)COc1cc(-c2nn(C)c(OC(F)F)c2Cl)c(F)cc1Cl
- outcome [1]: inactive
- outcome [2]: inactive
- outcome [3]: inactive
- outcome [4]: inactive
- outcome [5]: inactive
- outcome [6]: inactive
- outcome [7]: inactive
- outcome [8]: inactive
- outcome [9]: inactive
- outcome [10]: inactive

Structure (SMILES): CN(C)[C@@H]1C(=O)C(C(N)=O)=C(O)[C@@]2(O)C(=O)C3=C(O)c4c(O)cccc4[C@@](C)(O)[C@H]3[C@H](O)[C@@H]12
- outcome [1]: inactive
- outcome [2]: inactive
- outcome [3]: inactive
- outcome [4]: inactive
- outcome [5]: inactive
- outcome [6]: inactive
- outcome [7]: inactive
- outcome [8]: inactive
- outcome [9]: inactive
- outcome [10]: inactive

Structure (SMILES): CCc1cccc(C)c1N(C(=O)CCl)C(C)COC (centres undefined)
- outcome [1]: inactive
- outcome [2]: inactive
- outcome [3]: inactive
- outcome [4]: inactive
- outcome [5]: inactive
- outcome [6]: inactive
- outcome [7]: inactive
- outcome [8]: inactive
- outcome [9]: inactive
- outcome [10]: inactive

Structure (SMILES): CCCCSP(=O)(SCCCC)SCCCC
- outcome [1]: inactive
- AC50 [2]: 78.9 µM (active)
- AC50 [3]: 77.5 µM (active)
- outcome [4]: inactive
- AC50 [5]: 78 µM (active)
- outcome [6]: inactive
- outcome [7]: inactive
- outcome [8]: inactive
- outcome [9]: inactive
- outcome [10]: inactive

Structure (SMILES): CCCSP(=O)(OCC)SCCC
- outcome [1]: inactive
- AC50 [2]: 10.2 µM (active)
- outcome [3]: inactive
- outcome [4]: inactive
- outcome [5]: inactive
- outcome [6]: inactive
- outcome [7]: inactive
- outcome [8]: inactive
- outcome [9]: inactive
- outcome [10]: inactive

Structure (SMILES): COP(=O)(NC(C)=O)SC (centres undefined)
- outcome [1]: inactive
- outcome [2]: inactive
- outcome [3]: inactive
- outcome [4]: inactive
- outcome [5]: inactive
- outcome [6]: inactive
- outcome [7]: inactive
- outcome [8]: inactive
- outcome [9]: inactive
- outcome [10]: inactive

Structure (SMILES): CCCOc1nn(C(=O)NS(=O)(=O)c2ccccc2C(=O)OC)c(=O)n1C
- outcome [1]: inactive
- outcome [2]: inactive
- outcome [3]: inactive
- outcome [4]: inactive
- outcome [5]: inactive
- outcome [6]: inactive
- outcome [7]: inactive
- outcome [8]: inactive
- outcome [9]: inactive
- outcome [10]: inactive

Structure (SMILES): CCCSP(=O)(OCC)Oc1ccc(Br)cc1Cl (centres undefined)
- outcome [1]: inactive
- outcome [2]: inactive
- outcome [3]: inactive
- outcome [4]: inactive
- outcome [5]: inactive
- outcome [6]: inactive
- outcome [7]: inactive
- outcome [8]: inactive
- outcome [9]: inactive
- outcome [10]: inactive

Structure (SMILES): CNc1cnn(-c2cccc(C(F)(F)F)c2)c(=O)c1Cl
- outcome [1]: inactive
- AC50 [2]: 50 µM (active)
- outcome [3]: inactive
- outcome [4]: inactive
- AC50 [5]: 9.92 µM (active)
- outcome [6]: inactive
- outcome [7]: inactive
- outcome [8]: inactive
- outcome [9]: inactive
- outcome [10]: inactive

Structure (SMILES): COc1cc(OC)nc(Sc2cccc(Cl)c2C(=O)O)n1
- outcome [1]: inactive
- outcome [2]: inactive
- outcome [3]: inactive
- outcome [4]: inactive
- outcome [5]: inactive
- outcome [6]: inactive
- outcome [7]: inactive
- outcome [8]: inactive
- outcome [9]: inactive
- outcome [10]: inactive

Structure (SMILES): Cc1nn(-c2cc(NS(C)(=O)=O)c(Cl)cc2Cl)c(=O)n1C(F)F
- outcome [1]: inactive
- outcome [2]: inactive
- outcome [3]: inactive
- outcome [4]: inactive
- outcome [5]: inactive
- outcome [6]: inactive
- outcome [7]: inactive
- outcome [8]: inactive
- outcome [9]: inactive
- outcome [10]: inactive

Structure (SMILES): CN1COCN(Cc2cnc(Cl)s2)C1=N[N+](=O)[O-]
- outcome [1]: inactive
- outcome [2]: inactive
- outcome [3]: inactive
- outcome [4]: inactive
- outcome [5]: inactive
- outcome [6]: inactive
- outcome [7]: inactive
- outcome [8]: inactive
- outcome [9]: inactive
- outcome [10]: inactive

Structure (SMILES): CC(Oc1cccc(Cl)c1)C(=O)O (centres undefined)
- outcome [2]: inactive
- outcome [3]: inactive
- outcome [4]: inactive
- outcome [5]: inactive
- outcome [6]: inactive
- outcome [7]: inactive
- outcome [8]: inactive
- outcome [9]: inactive
- outcome [10]: inactive
